# Experimental data reported in ChEMBL document CHEMBL1961873, “Compounds: GSK PKIS; Assays: Nanosyn kinase panel” (2012).
# Biological target: Angiopoietin-1 receptor (Homo sapiens) (UniProt Q02763)
# Conditions: at 0.1 µM
# Angiopoietin-1 receptor (Homo sapiens), sequence (Q02763 whole entry): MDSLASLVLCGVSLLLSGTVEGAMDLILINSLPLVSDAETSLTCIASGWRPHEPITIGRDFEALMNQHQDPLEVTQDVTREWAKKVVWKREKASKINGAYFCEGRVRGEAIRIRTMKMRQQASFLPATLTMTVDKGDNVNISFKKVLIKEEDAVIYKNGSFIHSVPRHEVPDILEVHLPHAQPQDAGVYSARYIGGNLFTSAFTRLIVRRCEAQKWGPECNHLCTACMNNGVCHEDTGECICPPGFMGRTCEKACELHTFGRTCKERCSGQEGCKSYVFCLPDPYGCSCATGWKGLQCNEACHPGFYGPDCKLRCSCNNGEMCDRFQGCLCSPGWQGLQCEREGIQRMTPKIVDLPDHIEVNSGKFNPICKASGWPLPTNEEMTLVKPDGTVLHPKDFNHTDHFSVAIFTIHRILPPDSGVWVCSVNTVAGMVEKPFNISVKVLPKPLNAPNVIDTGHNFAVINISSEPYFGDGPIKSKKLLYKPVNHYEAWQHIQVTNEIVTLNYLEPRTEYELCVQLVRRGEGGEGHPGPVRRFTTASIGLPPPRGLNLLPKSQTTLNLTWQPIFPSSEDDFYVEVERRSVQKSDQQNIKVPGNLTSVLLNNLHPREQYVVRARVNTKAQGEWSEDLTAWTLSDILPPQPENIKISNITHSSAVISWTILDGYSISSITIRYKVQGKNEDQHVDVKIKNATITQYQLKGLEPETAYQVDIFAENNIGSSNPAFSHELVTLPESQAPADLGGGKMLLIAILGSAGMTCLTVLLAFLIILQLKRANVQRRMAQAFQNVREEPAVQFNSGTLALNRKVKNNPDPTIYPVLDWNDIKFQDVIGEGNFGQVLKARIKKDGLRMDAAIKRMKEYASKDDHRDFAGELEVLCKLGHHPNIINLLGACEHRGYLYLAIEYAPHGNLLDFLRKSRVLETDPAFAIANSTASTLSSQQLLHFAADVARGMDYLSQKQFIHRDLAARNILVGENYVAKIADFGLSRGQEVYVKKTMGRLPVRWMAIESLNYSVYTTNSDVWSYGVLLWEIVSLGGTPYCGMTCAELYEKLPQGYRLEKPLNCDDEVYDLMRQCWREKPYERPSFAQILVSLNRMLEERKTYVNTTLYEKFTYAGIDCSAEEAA
row,SMILES,inhibition
1,CC(C)=Cc1cccc2c1/C(=N/Nc1ccc(S(N)(=O)=O)cc1)C(=O)N2,0.37%
2,COC(=O)Nc1nc2cc(Oc3cccc(NC(=O)Nc4cc(C(F)(F)F)ccc4F)c3)ccc2[nH]1,1.09%
3,Nc1ncnc2occ(-c3ccc(NC(=O)Nc4cc(C(F)(F)F)cc(C(F)(F)F)c4)cc3)c12,29.1%
4,CCn1c(-c2nonc2N)nc2cncc(C(=O)N3CCNCC3)c21,6.61%
5,NC(=O)c1ccc(-c2nc(-c3ccccn3)c(-c3ccc4c(c3)OCO4)[nH]2)cc1,5.33%
6,CCn1c(-c2nonc2N)nc2c(C#CC(C)(C)O)nc(CN3CCCC3)cc21,2.79%
7,NCc1ccc(-c2nc(-c3ccc(Cl)c(O)c3)c(-c3ccncc3)[nH]2)cc1,4.33%
8,N#Cc1c(NC(=O)c2cccc3ccccc23)sc2c1CCCC2,2.34%
9,Cc1cc(O)cc(C)c1/C=C/c1cncc(-c2nn[nH]n2)c1,4%
10,Cc1cccc(-c2n[nH]cc2-c2ccc3ncccc3n2)n1,1.2%
11,O=C1NC(=O)C(N2CCc3ccccc32)=C1c1ccc(Cl)cc1,5.59%
12,CCn1c(-c2nonc2N)nc2ccncc21,2.16%
13,Cc1nnc(-c2ccc(C)c(-c3ccc(C(=O)Nc4cccc(C#N)c4)cc3)c2)o1,3.65%
14,COc1ccc(-c2nn3ncccc3c2-c2ccnc(Nc3ccc(Cl)c(C(F)(F)F)c3)n2)cc1,4.94%
15,CS(=O)(=O)CCNCc1ccc(-c2ccc3ncnc(Nc4ccc(OCc5ccccc5)c(Cl)c4)c3c2)o1,7.47%
16,O=C1NC(=O)C(c2ccc(Cl)cc2)=C1Nc1ccc(Cl)c(C(=O)O)c1,-0.19%
17,CCc1cccc(NC(=O)Nc2ccc(Oc3ccc4nc(NC(=O)OC)[nH]c4c3)cc2)c1,46.2%

row,SMILES,inhibition
1,Nc1ncnc2occ(-c3ccc(NC(=O)Nc4cccc(C(F)(F)F)c4)cc3)c12,56.4%
2,CCn1c(-c2nonc2N)nc2c(C#CC(C)(C)O)nc(OC[C@@H](N)c3ccccc3)cc21,1.25%
3,Cc1ccc(NC(=O)c2ccnc(N3CCCC3)c2)cc1-c1ccc(C(=O)NCC2CC2)cc1,1.03%
4,CCn1c(-c2nonc2N)nc2cncc(C(=O)N3CC[C@H](N)C3)c21,11.3%
5,Cn1cc(C=C2C(=O)Nc3cccnc32)c2ccccc21,2.82%
6,CN(C)c1cc2c(Nc3ccc4nc(Cc5ccccc5)[nH]c4c3)ncnc2cn1,3.86%
7,O=C1NC(=O)C(c2ccccc2Cl)=C1Nc1cccc(O)c1,1.47%
8,CC(=O)Nc1cccc(C#Cc2cncnc2Nc2ccc(OCc3cccc(F)c3)c(Cl)c2)n1,-1.08%
9,COc1ccccc1Nc1ncc(-c2ccccc2)o1,0.33%
10,CCn1c(-c2nonc2N)nc2c(N3CCCC3)nccc21,0.7%
11,COc1ccc(-c2coc3ncnc(N)c23)cc1,2.58%
12,O=C1NC(=O)C(c2cccc(Cl)c2)=C1Nc1ccc(O)c(Cl)c1,1.54%
13,CS(=O)(=O)CCNCc1nc(-c2ccc3ncnc(Nc4ccc(F)c(Cl)c4)c3c2)cs1,7.71%
14,COc1cc2c(cc1Nc1nc(N3CCc4ccccc43)c3cc[nH]c3n1)N(C(=O)CN(C)C)CC2,-0.77%
15,O=C1Nc2ccc(C(=O)c3ccco3)cc2C1=Cc1cc(Cl)c(O)c(Cl)c1,2.1%
16,CCCN1CCC=C(c2ccc(Nc3nc(Nc4ccccc4C(N)=O)c4cc[nH]c4n3)c(C)c2)C1,3.32%
17,COc1cccc(-n2ncc3c(N/N=C/c4cccc(F)c4)ncnc32)c1,1.49%

# Biological target: Angiopoietin-1 receptor (Homo sapiens) (UniProt Q02763)
# Conditions: at 1 µM
row,SMILES,inhibition
1,CC(C)=Cc1cccc2c1/C(=N/Nc1ccc(S(N)(=O)=O)cc1)C(=O)N2,3.74%
2,COC(=O)Nc1nc2cc(Oc3cccc(NC(=O)Nc4cc(C(F)(F)F)ccc4F)c3)ccc2[nH]1,5.44%
3,Nc1ncnc2occ(-c3ccc(NC(=O)Nc4cc(C(F)(F)F)cc(C(F)(F)F)c4)cc3)c12,77.5%
4,CCn1c(-c2nonc2N)nc2cncc(C(=O)N3CCNCC3)c21,5.14%
5,NC(=O)c1ccc(-c2nc(-c3ccccn3)c(-c3ccc4c(c3)OCO4)[nH]2)cc1,5.38%
6,CCn1c(-c2nonc2N)nc2c(C#CC(C)(C)O)nc(CN3CCCC3)cc21,3.96%
7,NCc1ccc(-c2nc(-c3ccc(Cl)c(O)c3)c(-c3ccncc3)[nH]2)cc1,21%
8,N#Cc1c(NC(=O)c2cccc3ccccc23)sc2c1CCCC2,6.02%
9,Cc1cc(O)cc(C)c1/C=C/c1cncc(-c2nn[nH]n2)c1,4.4%
10,Cc1cccc(-c2n[nH]cc2-c2ccc3ncccc3n2)n1,3.33%
11,O=C1NC(=O)C(N2CCc3ccccc32)=C1c1ccc(Cl)cc1,8.86%
12,CCn1c(-c2nonc2N)nc2ccncc21,2.72%
13,Cc1nnc(-c2ccc(C)c(-c3ccc(C(=O)Nc4cccc(C#N)c4)cc3)c2)o1,5.45%
14,COc1ccc(-c2nn3ncccc3c2-c2ccnc(Nc3ccc(Cl)c(C(F)(F)F)c3)n2)cc1,4.42%
15,CS(=O)(=O)CCNCc1ccc(-c2ccc3ncnc(Nc4ccc(OCc5ccccc5)c(Cl)c4)c3c2)o1,9.67%
16,O=C1NC(=O)C(c2ccc(Cl)cc2)=C1Nc1ccc(Cl)c(C(=O)O)c1,3.01%
17,CCc1cccc(NC(=O)Nc2ccc(Oc3ccc4nc(NC(=O)OC)[nH]c4c3)cc2)c1,55.7%

row,SMILES,inhibition
1,Nc1ncnc2occ(-c3ccc(NC(=O)Nc4cccc(C(F)(F)F)c4)cc3)c12,74.4%
2,CCn1c(-c2nonc2N)nc2c(C#CC(C)(C)O)nc(OC[C@@H](N)c3ccccc3)cc21,10.4%
3,Cc1ccc(NC(=O)c2ccnc(N3CCCC3)c2)cc1-c1ccc(C(=O)NCC2CC2)cc1,5.42%
4,CCn1c(-c2nonc2N)nc2cncc(C(=O)N3CC[C@H](N)C3)c21,11.4%
5,Cn1cc(C=C2C(=O)Nc3cccnc32)c2ccccc21,5.24%
6,CN(C)c1cc2c(Nc3ccc4nc(Cc5ccccc5)[nH]c4c3)ncnc2cn1,4.47%
7,O=C1NC(=O)C(c2ccccc2Cl)=C1Nc1cccc(O)c1,5.97%
8,CC(=O)Nc1cccc(C#Cc2cncnc2Nc2ccc(OCc3cccc(F)c3)c(Cl)c2)n1,2.93%
9,COc1ccccc1Nc1ncc(-c2ccccc2)o1,6.44%
10,CCn1c(-c2nonc2N)nc2c(N3CCCC3)nccc21,0.05%
11,COc1ccc(-c2coc3ncnc(N)c23)cc1,7.38%
12,O=C1NC(=O)C(c2cccc(Cl)c2)=C1Nc1ccc(O)c(Cl)c1,3.61%
13,CS(=O)(=O)CCNCc1nc(-c2ccc3ncnc(Nc4ccc(F)c(Cl)c4)c3c2)cs1,5.89%
14,COc1cc2c(cc1Nc1nc(N3CCc4ccccc43)c3cc[nH]c3n1)N(C(=O)CN(C)C)CC2,1.37%
15,O=C1Nc2ccc(C(=O)c3ccco3)cc2C1=Cc1cc(Cl)c(O)c(Cl)c1,3.01%
16,CCCN1CCC=C(c2ccc(Nc3nc(Nc4ccccc4C(N)=O)c4cc[nH]c4n3)c(C)c2)C1,3.76%
17,COc1cccc(-n2ncc3c(N/N=C/c4cccc(F)c4)ncnc32)c1,9%
